Assay results taken from PubChem BioAssay (NCI).
The panel holds about 83,000 compounds, 20% with a hit somewhere; the sample as a whole holds those more often.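 Plates (96-well) were seeded with cells, treated with compound at one concentration, and incubated for 48 hours before percent growth was determined.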 Calls of active or inactive are those of the source. How the source made its calls: active means growth percent below 10; inactive means the rest.

How the values were obtained:
Test in all cases: NCI-60 one-dose screen, 48 h (100 = growth as untreated, 0 = no growth, -100 = all killed)
Details in all cases: 10 µM unless noted
[1] = test system: NCI-H23 lung
[2] = test system: NCI-H226 lung
[3] = test system: NCI-H322M lung
[4] = test system: HOP-62 NSCLC
[5] = test system: NCI-H460 lung
[6] = test system: A549/ATCC NSCLC
[7] = test system: 786-0 renal
[8] = test system: COLO 205 colon
[9] = test system: DU-145 prostate
[10] = test system: K-562 leukemia
[11] = test system: MALME-3M melanoma
[12] = test system: MDA-MB-231 breast
[13] = test system: RXF 393 renal
[14] = test system: SF-268 CNS
[15] = test system: SF-295 CNS
[16] = test system: SF-539 CNS
[17] = test system: UACC-257 melanoma
[18] = test system: M14 melanoma

Measured: growth

C/C=C/C/C=C/[C@H](C)C[C@H](O)[C@@H]1C[C@@H]2O[C@H]2/C=C/[C@H](O)[C@@H](O)/C=C/C[C@H](C)CC(=O)O1
inactive: [1] 83% | [2] 87% | [3] 88.9% | [4] 89.6% | [5] 62.8% | [6] 71.8% | [7] 83.3% | [8] 109% | [9] 90.7% | [10] 65.8% | [11] 103% | [12] 90% | [13] 117% | [14] 85.8% | [15] 84.5% | [16] 85.2% | [17] 110% | [18] 81.5%

N#Cc1c2ncccc2c2nnc3cc(Cl)c(Cl)cc3n12
inactive: [1] 88.6% | [2] 104% | [3] 100% | [4] 82.7% | [5] 100% | [6] 107% | [7] 108% | [8] 113% | [9] 89.2% | [10] 91% | [11] 79.6% | [12] 67% | [13] 116% | [14] 90.6% | [15] 105% | [16] 97.1% | [17] 95.3% | [18] 100%

COC(=O)[C@@H]1[C@H](O)[C@H](C)[C@H](O)[C@H](C)/C=C\C=C(C)C(=O)Nc2c(C)c(OC(C)=O)c3c(c2O)C(=O)C(C)=C2OCOC(=C23)C(C)=C[C@@](C)(O)[C@H](O)[C@@H](C)[C@H]1OC(C)=O
active: [4] -100%
inactive: [1] 109% | [2] 104% | [3] 121% | [5] 110% | [6] 98.6% | [7] 111% | [8] 116% | [9] 144% | [10] 145% | [11] 131% | [12] 125% | [13] 106% | [14] 108% | [15] 118% | [16] 101% | [17] 106% | [18] 107%

CCCCCCCCCCCCCCCCNC(=S)N/N=C/c1ccc(OC)cc1
inactive: [1] 103% | [2] 98.6% | [3] 108% | [4] 117% | [5] 104% | [6] 96.1% | [7] 95.3% | [8] 115% | [9] 104% | [10] 105% | [11] 103% | [12] 95.1% | [13] 92% | [14] 107% | [15] 84.9% | [16] 91.7% | [17] 99.3% | [18] 96.1%

CC(=O)c1ccc2c(c1)c1ccccc1n2C
inactive: [1] 94.1% | [2] 84.2% | [3] 86.2% | [4] 83.2% | [5] 98.5% | [6] 96.9% | [7] 96.6% | [8] 99.8% | [9] 104% | [10] 86.7% | [11] 105% | [12] 102% | [13] 94.7% | [14] 101% | [15] 85.8% | [16] 108% | [17] 104% | [18] 106%

C/C(=C\c1ccc2ccccc2c1)[N+](=O)[O-]
active: [7] -62.9% | [8] -26.9% | [10] 5.31% | [11] -58.7% | [13] -86.1%
inactive: [1] 74.6% | [2] 67% | [3] 78.2% | [4] 98.7% | [5] 98.8% | [6] 97.3% | [9] 27% | [12] 50.8% | [14] 21% | [15] 92.2% | [16] 15.6% | [17] 68.9% | [18] 22.4%

C=CCC(CCC(CC=C)C(=O)OCC)C(=O)OCC (stereo unspecified)
inactive: [1] 108% | [2] 104% | [3] 83.3% | [4] 103% | [5] 105% | [6] 106% | [7] 98.5% | [8] 110% | [9] 110% | [10] 108% | [11] 96.2% | [12] 107% | [13] 108% | [14] 105% | [15] 91.9% | [16] 105% | [17] 113% | [18] 102%

C=CN(C)S(C)(=O)=O
inactive: [1] 32.2% | [2] 91.2% | [3] 39.5% | [4] 22.6% | [5] 17.8% | [6] 34.5% | [7] 39.5% | [8] 111% | [9] 18.5% | [10] 21.9% | [11] 28.3% | [12] 46.2% | [14] 36.5% | [17] 35.5% | [18] 28.8%
active: [13] -9.3% | [15] 8.18% | [16] 4.91%

CC(C)(C)c1ccc(OCCOC(=O)CBr)cc1
inactive: [1] 98.7% | [2] 102% | [3] 120% | [4] 99.1% | [5] 102% | [6] 105% | [7] 103% | [8] 89.1% | [9] 109% | [10] 82.8% | [11] 107% | [12] 88% | [13] 78.5% | [14] 96.3% | [15] 116% | [16] 100% | [17] 106% | [18] 95.8%

Cc1ccc(NC(=O)CCl)cc1Cl
inactive: [1] 89.2% | [2] 103% | [3] 97.1% | [4] 98.9% | [5] 105% | [6] 106% | [7] 117% | [8] 122% | [9] 111% | [10] 87.3% | [11] 78.7% | [12] 89.4% | [13] 102% | [14] 103% | [15] 81.2% | [16] 108% | [17] 90.5% | [18] 104%

CCCCCCCCCCC1OC(C)CC(C)O1 (stereo unspecified)
inactive: [1] 100% | [2] 102% | [3] 102% | [4] 99.8% | [5] 106% | [6] 98.7% | [7] 93.4% | [8] 105% | [9] 104% | [10] 86.5% | [11] 98% | [12] 115% | [13] 103% | [14] 96% | [15] 109% | [16] 103% | [17] 113% | [18] 101%

O=c1c2c(c3ccccc3n1-c1ccccc1)NC(=S)NC2c1ccccc1 (stereo unspecified)
inactive: [1] 98.5% | [2] 92.1% | [3] 130% | [4] 90.5% | [5] 104% | [6] 103% | [7] 97.3% | [8] 113% | [9] 115% | [10] 101% | [11] 112% | [12] 84.7% | [13] 117% | [14] 104% | [15] 121% | [16] 94.8% | [17] 108% | [18] 98.8%

COc1cc(-c2nn(-c3ccc(NC(=O)Nc4ccc(Cl)c(C(F)(F)F)c4)cc3)cc2-c2ccncc2)ccc1Cl
inactive: [2] 17.9% | [3] 39% | [6] 11.9% | [9] 34% | [10] 13.2% | [11] 12.1% | [14] 21.7% | [16] 14.7%
active: [1] 2.97% | [4] 8.98% | [5] -51.7% | [7] -52.3% | [8] -94% | [12] 7.76% | [13] -30.2% | [15] -7.8% | [17] -3.17% | [18] 1.7%

CCCCCCCCCCCC(=O)OC(C)C(=O)Nc1ccccc1 (stereo unspecified)
inactive: [1] 98.9% | [2] 103% | [3] 95.3% | [4] 97.4% | [5] 104% | [6] 104% | [7] 94.7% | [8] 102% | [9] 106% | [10] 97.7% | [11] 96.3% | [12] 109% | [13] 117% | [14] 102% | [15] 85.7% | [16] 98.9% | [17] 99.7% | [18] 96.9%

Oc1ccc(Br)cc1/C=N/NC(=S)NC12CC3CC(CC(C3)C1)C2
active: [1] 1.36% | [5] 2.18% | [6] 8.34% | [9] 9.26% | [10] 0.99% | [12] -4.61% | [13] -15.6% | [14] 8.34%
inactive: [2] 31.5% | [3] 36.5% | [4] 16.1% | [7] 54.8% | [8] 68% | [11] 17.6% | [15] 17% | [16] 36.7% | [17] 26.1% | [18] 20.6%

COc1cc(-c2nn(-c3ccc(NC(=O)Nc4cc(C(F)(F)F)cc(C(F)(F)F)c4)cc3)cc2-c2ccncc2)ccc1Cl
active: [1] 8.45% | [3] 6.93% | [5] -20.6% | [7] -41.4% | [8] -89.8% | [11] -1.21% | [12] -18.7% | [13] -2.81% | [15] -34.8% | [17] -1.38% | [18] 4.73%
inactive: [2] 18.4% | [4] 12.2% | [6] 12.1% | [9] 16.8% | [10] 17.2% | [14] 14.1% | [16] 15.8%

CC(=O)N1CCN(CCNC(=O)n2cc(-c3ccncc3)c(-c3cc(O)cc(Cl)c3)n2)CC1
inactive: [1] 99.7% | [2] 102% | [3] 106% | [4] 94.2% | [5] 89% | [6] 102% | [7] 67.8% | [8] 86.8% | [9] 89.5% | [10] 53.5% | [11] 31.9% | [12] 82.5% | [13] 65.2% | [14] 96% | [15] 80.5% | [16] 71.6%
active: [17] -34% | [18] 5.16%
